Results on 17 compounds are retold here after PubChem BioAssay.

Activity calls are given as the source filed them.

One assay has as its target Albumin (Bos taurus) (UniProt P02769). In words: bovine serum albumin binders on microarray, profiling panel, artefact control for SMM control protein annotation, biochemical, small-molecule microarray, Alexa647 label, 635/667 nm fluorescence (AID 1118).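 Further: score merges 667 nm emission intensity and signal-to-noise per printed compound spot.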 To be noted: BSA-A647 binding, fluorescence 635 nm, higher = more signal.
The nature of assay [1]: small-molecule microarray binders of probe aXIP, primary screen, biochemical, NeuroSMM set, 635/667 nm fluorescence (AID 1119).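 Further: probe is the protein aXip251-270 applied at 1 µg/mL to compound-printed slides; binding of probe to printed compounds measured as 667 nm fluorescence plus signal to noise.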 To be noted: higher = more signal, called active from +8 up or from −8 down.
The nature of assay [2]: small-molecule binders of probe aNOTCH3, primary screen, biochemical, small-molecule microarray, 635/667 nm fluorescence (AID 1120).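 Further: probe is a biotin-tagged antibody raised against NOTCH3 rather than NOTCH3 protein; score merges spot fluorescence near 667 nm with spot signal to noise.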 To be noted: higher = more signal.
A short description of assay [3]: small-molecule binders of probe aNOTCH2, primary screen, biochemical, small-molecule microarray, 635/667 nm fluorescence (AID 1121).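 Further: score merges feature fluorescence read at 667 nm with its signal to noise.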 To be noted: higher = more signal.
Assay [4] deals with Carbonic anhydrase 2 (Homo sapiens) (UniProt P00918). In words: CAII small-molecule binders, profiling panel, biochemical, small-molecule microarray, Alexa647-labelled CAII (AID 1122). To be noted: CAII-A647 binding fluorescence, higher = more signal.
The nature of assay [5]: COS7 lysate on small-molecule microarray, probe aHis, 635 nm (AID 1123).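 Further: z-score combines 667nm fluorescence intensity with signal-to-noise per printed compound spot.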 Conditions: COS7 cell lysate, fluorescence, higher = more signal.
Assay [6] is described as follows: compound binding in COS7 lysate, probe aLAP1, primary screen, cell lysate, small-molecule microarray (AID 1124).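 Further: lysate comes from COS7 cells expressing LAP1 and is applied at 0.3 µg/mL; score merges spot fluorescence near 667 nm with signal-to-noise over triplicate slides.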 To be noted: probe aLAP1, fluorescence, higher = more signal.
Another assay relates to Sam68 (KHDRBS1). Nature of the assay: Sam68 small-molecule binders, primary screen, biochemical, small-molecule microarray, 635 nm fluorescence (AID 1125).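 Further: score merges 667 nm channel intensity with signal to noise over triplicate slides.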 Conditions: small-molecule microarray binding, higher = more signal.
Assay [7] concerns Chordin-like protein 2 (CHRDL2). Nature of the assay: CHRDL2 small-molecule binders, primary screen, biochemical, small-molecule microarray, 635 nm fluorescence (AID 1126).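 Further: printed compound slides probed with Chrdl2 protein at 4 µg/mL for 1 h at 4 C; score merges 667 nm emission intensity with signal to noise over three replicate slides.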 Conditions: small-molecule microarray binding, fluorescence 635 nm; higher = more signal.
In assay [8] the target is Concanavalin-A (Canavalia ensiformis) (UniProt P02866). Nature of the assay: ConA small-molecule binders, primary screen, artefact control for SMM control protein annotation, biochemical, small-molecule microarray, Alexa647 label, 635 nm (AID 1127).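 Further: z combines 667 nm emission intensity with signal-to-noise across three replicate slides.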 Conditions: ConA-A647 binding fluorescence, higher = more signal.
Concanavalin-A (Canavalia ensiformis), sequence (P02866 whole entry, looked up): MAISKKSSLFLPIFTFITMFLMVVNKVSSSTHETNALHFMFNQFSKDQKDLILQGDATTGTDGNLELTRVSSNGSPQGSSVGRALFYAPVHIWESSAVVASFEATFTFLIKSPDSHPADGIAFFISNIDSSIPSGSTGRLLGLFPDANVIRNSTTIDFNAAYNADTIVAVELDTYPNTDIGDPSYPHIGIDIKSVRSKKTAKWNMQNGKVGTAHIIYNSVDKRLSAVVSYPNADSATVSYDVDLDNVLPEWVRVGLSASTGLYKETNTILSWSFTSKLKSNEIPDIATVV

Albumin (Bos taurus), sequence (P02769 whole entry, looked up): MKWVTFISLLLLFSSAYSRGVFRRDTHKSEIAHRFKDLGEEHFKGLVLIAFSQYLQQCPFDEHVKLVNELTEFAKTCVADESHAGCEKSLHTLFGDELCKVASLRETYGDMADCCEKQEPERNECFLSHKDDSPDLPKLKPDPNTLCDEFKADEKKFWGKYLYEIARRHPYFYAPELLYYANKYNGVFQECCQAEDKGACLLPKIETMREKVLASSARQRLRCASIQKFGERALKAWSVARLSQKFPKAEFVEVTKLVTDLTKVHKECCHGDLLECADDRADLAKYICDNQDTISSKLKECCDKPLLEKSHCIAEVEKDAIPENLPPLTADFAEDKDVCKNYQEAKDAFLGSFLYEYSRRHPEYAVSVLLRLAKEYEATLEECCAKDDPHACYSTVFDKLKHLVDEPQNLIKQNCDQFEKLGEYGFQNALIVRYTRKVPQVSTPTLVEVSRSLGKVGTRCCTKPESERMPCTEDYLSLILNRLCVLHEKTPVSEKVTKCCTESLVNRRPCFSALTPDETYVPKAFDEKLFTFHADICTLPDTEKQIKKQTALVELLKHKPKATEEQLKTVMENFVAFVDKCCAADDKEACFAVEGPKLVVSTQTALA

As for `CO[C@H](C1CCCCC1)[C@H](C)C=CCC(=O)OCCCc1ccccc1`, the composite z-score with Albumin (Bos taurus) was -0.553; in assay [2] it was -0.125; in assay [3] it was -0.0751; in assay [4], -0.3; in [5], -0.856; in assay [6] it was -0.133. The composite z-score with Sam68 (KHDRBS1) is -0.53; in assay [7], 0.562; in [8], -0.394. Moreover, in [1], the composite Z-score was 0.349 (inactive).

As to `CO[C@H]1COC(=O)[C@@H]2CCCN2C(=O)CC=C[C@@H](C)[C@H](OC)COC(=O)[C@@H](OCc2ccccc2)C=C[C@@H]1C`, the composite z-score with Albumin (Bos taurus) was -0.761; in [2], 0.114; in assay [3], -0.115; in assay [4] it was -0.499; in [5] it was -0.756; in assay [6] it was -0.549. For the same compound, the composite z-score in the assay with Sam68 (KHDRBS1) is -0.11; in assay [7], 1.33; in [8] it was -0.4. Besides, the composite Z-score in assay [1] was -1.04 (inactive).

For the compound `CO[C@@H]1COC(=O)CC=C[C@H](C)[C@H](OC)COC(=O)[C@H](C)NC(=O)CC=C[C@H]1C`, the composite z-score in the assay with Albumin (Bos taurus) is -0.837; in assay [2], -0.0043; in [3], -0.118; in assay [4], -0.481; in assay [5], -0.448; in assay [6], -0.134. In addition, the composite z-score in the assay on Sam68 (KHDRBS1) was 0.786; in [7], 0.896; in assay [8] it was -1.76. Moreover, the composite Z-score in assay [1] was 1.11 (inactive).

As for `COC(=O)CC=C[C@@H](C)[C@@H](C=NO[C@@H](C)c1cn([C@H](CO)Cc2ccccc2)nn1)NS(=O)(=O)c1ccc(C)cc1`, the composite z-score is -0.193 with Albumin (Bos taurus); 0.107 in assay [2]; -0.103 in assay [3]; -0.146 in assay [4]; -0.306 in assay [5]; 0.232 in [6]. Moreover, the composite z-score in the assay on Sam68 (KHDRBS1) was 0.43; in [7] it was 0.784; in assay [8] it was -0.419. The composite Z-score in assay [1] is -0.0278 (inactive).

On to `CO[C@H]1COC(=O)CC=C[C@H](C)[C@@H](OC)COC(=O)[C@H](C)COC(=O)CC=C[C@@H]1C`, for which the composite z-score was -1.2 with Albumin (Bos taurus); 0.0306 in [2]; -0.133 in [3]; -0.425 in assay [4]; -0.552 in assay [5]; 0.975 in assay [6]. Further, the figures for the composite z-score (in the assay on Sam68 (KHDRBS1); in assay [7]; in assay [8]) were -0.106, 1.43 and -0.55, respectively. For the same compound, the composite Z-score in [1] was 0.559 (inactive).

For the compound `CO[C@H]1COC(=O)CC=C[C@@H](C)[C@H](NS(=O)(=O)c2ccc(C)cc2)COC(=O)CCC[C@@H]1C`, the composite z-score with Albumin (Bos taurus) was -0.48; in [2], -0.0711; in assay [3] it was -0.11; in [4] it was -0.312; in [5], -0.42; in assay [6], 0.303. The composite z-score with Sam68 (KHDRBS1) is 0.515; in [7], 1.23; in assay [8], -0.0177. The composite Z-score in assay [1] is -0.483 (inactive).

Take `O=C(NN=C1C[C@@H](O)[C@@H](O)[C@@H]2[C@@H]3C(=O)N(C[C@@H]4CCCO4)C(=O)[C@@H]3CC[C@@H]12)OCc1ccccc1`: the composite z-score with Albumin (Bos taurus) is 0.103; in assay [2], -0.0647; in [3], -0.16; in assay [4], -0.275; in [5], -0.12; in assay [6] it was 0.373. For the same compound, the composite z-score in the assay with Sam68 (KHDRBS1) was 0.794; in assay [7], 0.909; in assay [8] it was -0.18. For the same compound, the composite Z-score in [1] was 0.008 (inactive).

In the case of `CO[C@H]1COC(=O)CC=C[C@@H](C)[C@H](OC)COC(=O)[C@@H]2CCCN2C(=O)CC=C[C@@H]1C`, the composite z-score with Albumin (Bos taurus) was -0.871; in assay [2], -0.0077; in assay [3], -0.107; in assay [4] it was -0.377; in assay [5], -0.339; in [6], -0.322. Further, the composite z-score was 0.672 in the assay on Sam68 (KHDRBS1), 1.32 in [7] and -0.222 in [8]. Moreover, the composite Z-score in assay [1] is 0.668 (inactive).

As for `O=C1[C@H]2[C@H]3[C@H](O)[C@H](O)CC(=NOC[C@@H](O)COCc4ccco4)[C@@H]3CC[C@H]2C(=O)N1C[C@@H]1CCCO1`, the composite z-score in the assay with Albumin (Bos taurus) is 0.63; in assay [2], -0.0345; in [3] it was -0.0986; in assay [4], -0.267; in assay [5] it was 0.155; in assay [6], 0.174. The composite z-score in the assay on Sam68 (KHDRBS1) is 0.902; in assay [7], 1.53; in assay [8], -0.281. The composite Z-score in assay [1] was 0.381 (inactive).

As for `O=C1CCCC=C1C(O)CCCCBr` (stereo not given), the composite z-score was 0.956 in the assay with Albumin (Bos taurus); 0.0242 in assay [2]; 0.0377 in assay [3]; 0.778 in assay [4]; 1.1 in assay [5]; -0.101 in assay [6]. The composite z-score in the assay with Sam68 (KHDRBS1) stood at 0.381; in assay [7] it was 0.0069; in assay [8], 1.09. Besides, the composite Z-score in assay [1] was 1.36 (inactive).

As for `COC(=O)[C@@H]1CC[C@H](C)[C@@H](c2ccc(C)cc2)N1C(=O)c1ccc(C=NO[C@H](C)c2cn([C@@H]3COC[C@H]3O)nn2)cc1`, the composite z-score with Albumin (Bos taurus) is 0.56; in [2], -0.125; in assay [3], -0.117; in [4] it was 0.311; in assay [5], 0.81; in [6], -0.0293. Besides, the values for the composite z-score (in the assay on Sam68 (KHDRBS1); in assay [7]; in assay [8]) were 1.21, 0.389 and 0.581, respectively. The composite Z-score in [1] is -0.359 (inactive).

As for `COC(=O)CC=C[C@@H](C)[C@@H](C=NO[C@H](C)c1cn([C@H](CO)Cc2ccccc2)nn1)OC`, the composite z-score was 0.113 with Albumin (Bos taurus); 0.118 in assay [2]; -0.118 in assay [3]; -0.16 in assay [4]; 0.188 in assay [5]; 0.456 in assay [6]. Further, the composite z-score in the assay with Sam68 (KHDRBS1) is 0.804; in assay [7] it was 0.944; in [8], 0.254. The composite Z-score in [1] was 0.215 (inactive).

On to `Cc1cc2c(nc1C)CCCN2CC(O)CN1CCCc2nc(C)c(C)cc21`, for which the composite z-score is -0.293 with Albumin (Bos taurus); 0.308 in assay [2]; 0.054 in [3]; 0.798 in [4]; 1.21 in [5]; 0.446 in [6]. The composite z-score with Sam68 (KHDRBS1) turned out to be 0.651; in [7], 0.633; in assay [8], 0.879. For the same compound, the composite Z-score in assay [1] was 2.34 (inactive).

Turning to `CCOC(=O)[C@H](CC(C)C)NC(=O)CCC1CC(OC(=O)NCc2ccc3c(c2)OCO3)CC2(CCCC(COC(=O)NCC(c3ccccc3)c3ccccc3)O2)O1` (stereo not given in full), the composite z-score with Albumin (Bos taurus) was 0.23; in [2], 0.0876; in assay [3], -0.147; in assay [4], 0.538; in assay [5] it was 0.674; in [6], -0.144. In addition, the composite z-score with Sam68 (KHDRBS1) is 0.714; in assay [7] it was 0.0432; in assay [8] it was 1.09. Moreover, the composite Z-score in assay [1] was 0.142 (inactive).

Turning to `O=C1[C@H]2[C@H]3[C@H](O)[C@H](O)CC(=NO[C@@H]4O[C@H](CO)[C@@H](O)[C@H](O)[C@H]4O)[C@H]3CC[C@H]2C(=O)N1c1cccc(Oc2ccccc2)c1`, the composite z-score was -0.0534 with Albumin (Bos taurus); -0.118 in [2]; -0.133 in [3]; -0.0707 in assay [4]; 0.305 in assay [5]; 0.105 in [6]. In addition, the composite z-score in the assay on Sam68 (KHDRBS1) is 0.88; in assay [7], 0.48; in assay [8] it was 0.264. In addition, the composite Z-score in [1] is 0.189 (inactive).

For the compound `CCOC(=O)[C@H](Cc1ccccc1)NC(=O)CCC1CC(OC(=O)NCc2cccc3ccccc23)CC2(CCCC(COC(=O)NCC(c3ccccc3)c3ccccc3)O2)O1` (stereo not given in full), the composite z-score with Albumin (Bos taurus) is 0.313; in assay [2] it was 0.062; in assay [3], -0.169; in assay [4], 0.394; in assay [5], 0.468; in assay [6], -0.0448. The values for the composite z-score (in the assay with Sam68 (KHDRBS1); in [7]; in assay [8]) were 0.914, 0.203 and 0.256, respectively. Further, the composite Z-score in [1] was 0.793 (inactive).

Consider `CCOC(=O)CCN1C(=O)[C@H]2[C@H]3[C@H](O)[C@H](O)CC(=NOCC(C)C)[C@H]3CC[C@H]2C1=O`, for which the composite z-score was 0.345 with Albumin (Bos taurus); -0.0377 in assay [2]; -0.14 in [3]; -0.278 in [4]; 0.163 in assay [5]; 0.528 in assay [6]. Further, the results for the composite z-score (with Sam68 (KHDRBS1); in assay [7]; in [8]) were -0.353, 0.433 and 0.0589, respectively. In addition, the composite Z-score in assay [1] was 0.636 (inactive).
